The structures appear in SMILES notation. Activity calls are given as the source filed them.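 Rule for the calls: active = compounds whose dose response marks them as Clk4 kinase inhibitors with a measurable half-maximal potency; inactive = the rest.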

For this experiment, the target named is Dual specificity protein kinase CLK4 (Homo sapiens) (UniProt Q9HAZ1). In words: Kinase Inhibition Profile Study on Inhibitors of CDC-like Kinase 4. The settings on record: Reaction Biology radiometric kinase assay, 10 uM ATP. From the text: NIH Molecular Libraries Probe Production Centers Network [MLPCN] NIH Chemical Genomics Center [NCGC] MLSCN Grant: 1R03MH084827-01 Assay Submitter (PI): Tom Misteli NCGC Assay Overview: Alternative splicing of pre-mRNAs plays a major role in the regulation of eukaryotic gene expression. Alternative splicing is now thought to be one of the primary reasons for the complexity of higher organisms leading to an average of three protein isoforms per gene. Aberrant splicing can lead to a number of diseases and is known to play a role in rare genetic diseases such as progeria syndrome. Hutchinson-Gilford Progeria Syndrome (HGPS) is a pediatric premature aging disease caused by a spontaneous mutation in the lamin A/C (LMNA) gene due to a single point mutation in the lamin A gene effecting 1 in 4 million people. To identify both specific splicing modulators of the lamin A gene as well as general splicing modulators, a cell-based HTS assay was developed using a minigene reporter system (AIDs, 1459 & 1487). […] The Clk family is part of the CMGC group of protein kinases which includes Dyrks and are essential kinases found in all eukaryotes. Clks have been implicated to play a role in the regulation of alternative splicing; while Dyrks, in particular over expression of Dyrk1A, has been linked to diseases as Down syndrome and Alzheimer disease. This AID summarizes the characterization of lead Clk4 inhibitors in a panel of these related kinases: Clk1, 2 & 3, DYRK1/DYRK1A, and DYRK1B. Potency against Clk4 was also confirmed in the panel.
Chain of Dual specificity protein kinase CLK4 (Homo sapiens) (Q9HAZ1 whole entry, looked up, canonical isoform): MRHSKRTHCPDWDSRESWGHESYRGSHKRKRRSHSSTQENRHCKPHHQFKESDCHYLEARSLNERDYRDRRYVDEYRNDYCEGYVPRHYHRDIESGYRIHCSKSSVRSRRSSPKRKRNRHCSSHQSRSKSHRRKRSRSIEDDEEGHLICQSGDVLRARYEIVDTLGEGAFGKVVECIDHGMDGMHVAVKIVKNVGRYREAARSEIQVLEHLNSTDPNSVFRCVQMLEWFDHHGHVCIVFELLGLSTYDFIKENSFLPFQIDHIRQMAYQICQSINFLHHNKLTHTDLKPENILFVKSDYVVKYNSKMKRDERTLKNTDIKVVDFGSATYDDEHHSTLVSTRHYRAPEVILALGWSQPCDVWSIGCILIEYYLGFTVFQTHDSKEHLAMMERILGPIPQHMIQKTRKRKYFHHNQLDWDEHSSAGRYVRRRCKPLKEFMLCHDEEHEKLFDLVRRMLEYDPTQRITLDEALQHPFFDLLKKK
All kinase reactions were performed using 10 uM ATP in the assay. 100% activity was taken from kinase reactions with DMSO alone (the vehicle used for compound stock solutions).
Regarding `CCOC(=O)c1ccc(-c2ccc3ncnc(NCc4ncc[nH]4)c3c2)o1`, the Potency was 0.79 µM (active). To `c1csc(CNc2ncnc3ccc(-c4ccoc4)cc23)c1` belongs 0.249 µM (active); to `CCOC(=O)c1ccc(-c2ccc3ncnc(NCCc4cnc[nH]4)c3c2)o1`, 0.25 µM (active). To `c1csc(CNc2ncnc3ccc(-c4ccc5c(c4)OCO5)cc23)c1` belongs 0.039 µM (active); to `COc1cccc(-c2ccc3ncnc(NCc4cccs4)c3c2)c1`, 1.05 µM (active); to `c1nc(NCC2CCOC2)c2cc(-c3ccc4c(c3)OCO4)ccc2n1` (stereo unspecified), 0.029 µM (active). `c1coc(-c2ccc3ncnc(NCc4cccs4)c3c2)c1`: the Potency is 1.09 µM (active). Turning to `Cc1occc1-c1ccc2ncnc(NCCc3cnc[nH]3)c2c1`, the Potency is 0.74 µM (active). To `Cc1nc(CNc2ncnc3ccc(-c4ccoc4)cc23)cs1` belongs 0.34 µM (active).

Consider `O=C(O)c1ccc(-c2ccc3ncnc(NCCc4cnc[nH]4)c3c2)o1`, for which the Potency is 0.94 µM (active). To `c1nc(NCCc2cnc[nH]2)c2cc(-c3ccoc3)ccc2n1` belongs 0.84 µM (active); to `CCOC(=O)c1ccc(-c2ccc3ncnc(NCc4csc(C)n4)c3c2)o1`, 0.81 µM (active). Take `OCc1ccc(-c2ccc3ncnc(NCCc4cnc[nH]4)c3c2)o1`: the Potency was 1.29 µM (active).

Take `Cc1nc(CN(C)c2ncnc3ccc(-c4ccc5c(c4)OCO5)cc23)cs1`: the Potency is 0.011 µM (active). The same measure for `c1nc(NCC2CCCC2)c2cc(-c3ccc4c(c3)OCO4)ccc2n1`: 0.09 µM (active); for `Cc1ccc(CNc2ncnc3ccc(-c4ccoc4C)cc23)o1`: 0.49 µM (active); for `Cc1nc(CNc2ncnc3ccc(-c4ccoc4C)cc23)cs1`: 0.85 µM (active). For `CCOC(=O)c1ccc(-c2ccc3ncnc(NCc4ccc(C)o4)c3c2)o1`, the Potency was 0.23 µM (active). Take `Cc1nc(CNc2ncnc3ccc(-c4ccc5c(c4)OCO5)cc23)cs1`: the Potency was 0.04 µM (active). For the compound `CN(Cc1ncc[nH]1)c1ncnc2ccc(-c3ccc4c(c3)OCO4)cc12`, the Potency was 0.12 µM (active). The same measure for `CC(C)(C)CNc1ncnc2ccc(-c3ccc4c(c3)OCO4)cc12`: 0.07 µM (active).

Values taken from PubChem BioAssay AID2710 (National Center for Advancing Translational Sciences (NCATS), 2010).
